# B1: unnamed (peptide)
# chain: LEFRAILFIPKRAPF
# B2: unnamed (peptide)
# chain: PPPPPPPPPPPLPQS
# B3: unnamed (peptide)
# chain: AVPPPPPPPPLPESL
# Target: AgAbp1
# Test: SPOT peptide array binding signal intensity (averaged, normalized) (arbitrary units (background-subtracted, floor 0; scale differs between SH3 domains)); higher = stronger binding of the SH3 domain to the peptide
# In short: (§1)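 E. coli BL21(DE3) was used to express GST-fused SH3 domains from four yeast species, which were then purified on glutathione Sepharose. These were incubated at 10 μg/ml in TBS-based blocking buffer overnight at 4°C on cellulose membranes carrying synthetic 15-mer peptides, in which cysteines were replaced by serines. Binding signal is the replicate average of normalized, background-subtracted spot intensity, in arbitrary units that differ between domains.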
row,Binder,SPOT peptide array binding signal intensity
1,B1,9
2,B3,8.5

# Target: AgBbc1
# Test: as above
# In short: as §1
row,Binder,SPOT peptide array binding signal intensity
1,B1,11.8
2,B3,0.5

# Target: AgBem1-D1
# Test: as above
# In short: as §1
row,Binder,SPOT peptide array binding signal intensity
1,B1,198
2,B3,≤ 0

# Target: AgBzz1-D1
# Test: as above
# In short: as §1
row,Binder,SPOT peptide array binding signal intensity
1,B1,30.5
2,B3,1

# Target: AgBzz1-D2
# Test: as above
# In short: as §1
row,Binder,SPOT peptide array binding signal intensity
1,B1,37
2,B3,5.5

# Target: AgCyk3
# Test: as above
# In short: as §1
row,Binder,SPOT peptide array binding signal intensity
1,B1,4
2,B3,≤ 0

# Target: AgFus1
# Test: as above
# In short: as §1
row,Binder,SPOT peptide array binding signal intensity
1,B1,2310
2,B3,2

# Target: AgHof1
# Test: as above
# In short: as §1
row,Binder,SPOT peptide array binding signal intensity
1,B1,52.8
2,B3,182

# Target: AgHse1
# Test: as above
# In short: as §1
row,Binder,SPOT peptide array binding signal intensity
1,B1,654
2,B3,26

# Target: AgLsb1
# Test: as above
# In short: as §1
row,Binder,SPOT peptide array binding signal intensity
1,B1,1.5
2,B3,0.5

# Target: AgLsb4
# Test: as above
# In short: as §1
row,Binder,SPOT peptide array binding signal intensity
1,B1,989
2,B3,3

# Target: AgMyo5
# Test: as above
# In short: as §1
row,Binder,SPOT peptide array binding signal intensity
1,B1,≤ 0
2,B3,188

# Target: AgNbp2
# Test: as above
# In short: as §1
row,Binder,SPOT peptide array binding signal intensity
1,B1,558
2,B3,18

# Target: AgRvs167
# Test: as above
# In short: as §1
row,Binder,SPOT peptide array binding signal intensity
1,B1,8.17
2,B3,0.667

# Target: AgSho1
# Test: as above
# In short: as §1
row,Binder,SPOT peptide array binding signal intensity
1,B1,850
2,B3,1

# Target: AgSla1-D1-D2
# Test: as above
# In short: as §1
row,Binder,SPOT peptide array binding signal intensity
1,B1,14
2,B3,≤ 0

# Target: AgSla1-D3
# Test: as above
# In short: as §1
row,Binder,SPOT peptide array binding signal intensity
1,B1,4.25
2,B3,2

# Target: CaAbp1-D1
# Test: as above
# In short: as §1
row,Binder,SPOT peptide array binding signal intensity
1,B1,56
2,B3,1

# Target: CaAbp1-D2
# Test: as above
# In short: as §1
row,Binder,SPOT peptide array binding signal intensity
1,B1,58
2,B3,1

# Target: CaBbc1
# Test: as above
# In short: as §1
row,Binder,SPOT peptide array binding signal intensity
1,B1,68
2,B3,≤ 0

# Target: CaBem1-D1
# Test: as above
# In short: as §1
row,Binder,SPOT peptide array binding signal intensity
1,B1,5
2,B3,1

# Target: CaBzz1-D1
# Test: as above
# In short: as §1
row,Binder,SPOT peptide array binding signal intensity
1,B1,212
2,B3,951

# Target: CaBzz1-D2
# Test: as above
# In short: as §1
row,Binder,SPOT peptide array binding signal intensity
1,B1,109
2,B3,158

# Target: CaCyk3
# Test: as above
# In short: as §1
row,Binder,SPOT peptide array binding signal intensity
1,B1,16.5
2,B3,≤ 0

# Target: CaFus1
# Test: as above
# In short: as §1
row,Binder,SPOT peptide array binding signal intensity
1,B1,5550
2,B3,2

# Target: CaHof1
# Test: as above
# In short: as §1
row,Binder,SPOT peptide array binding signal intensity
1,B1,6
2,B3,0.5

# Target: CaHse1
# Test: as above
# In short: as §1
row,Binder,SPOT peptide array binding signal intensity
1,B1,267
2,B3,4.75

# Target: CaLsb1
# Test: as above
# In short: as §1
row,Binder,SPOT peptide array binding signal intensity
1,B1,19
2,B3,0.5

# Target: CaLsb4
# Test: as above
# In short: as §1
row,Binder,SPOT peptide array binding signal intensity
1,B1,81
2,B3,≤ 0

# Target: CaMyo5
# Test: as above
# In short: as §1
row,Binder,SPOT peptide array binding signal intensity
1,B1,13.2
2,B3,29

# Target: CaNbp2
# Test: as above
# In short: as §1
row,Binder,SPOT peptide array binding signal intensity
1,B1,1090

# Target: CaRvs167
# Test: as above
# In short: as §1
row,Binder,SPOT peptide array binding signal intensity
1,B1,224

# Target: CaRvs167-3
# Test: as above
# In short: as §1
row,Binder,SPOT peptide array binding signal intensity
1,B1,268

# Target: CaSho1
# Test: as above
# In short: as §1
row,Binder,SPOT peptide array binding signal intensity
1,B1,2030

# Target: CaSla1-D1-D2
# Test: as above
# In short: as §1
row,Binder,SPOT peptide array binding signal intensity
1,B1,49

# Target: CaSla1-D3
# Test: as above
# In short: as §1
row,Binder,SPOT peptide array binding signal intensity
1,B1,249

# Target: ScAbp1
# Test: as above
# In short: as §1
row,Binder,SPOT peptide array binding signal intensity
1,B1,5

# Target: ScBbc1
# Test: as above
# In short: as §1
row,Binder,SPOT peptide array binding signal intensity
1,B1,0.25

# Target: ScBem1-D1
# Test: as above
# In short: as §1
row,Binder,SPOT peptide array binding signal intensity
1,B1,18

# Target: ScBzz1-D1
# Test: as above
# In short: as §1
row,Binder,SPOT peptide array binding signal intensity
1,B1,25.5

# Target: ScBzz1-D2
# Test: as above
# In short: as §1
row,Binder,SPOT peptide array binding signal intensity
1,B1,162

# Target: ScCyk3
# Test: as above
# In short: as §1
row,Binder,SPOT peptide array binding signal intensity
1,B1,35

# Target: ScFus1
# Test: as above
# In short: as §1
row,Binder,SPOT peptide array binding signal intensity
1,B1,3610

# Target: ScHof1
# Test: as above
# In short: as §1
row,Binder,SPOT peptide array binding signal intensity
1,B1,1

# Target: ScHse1
# Test: as above
# In short: as §1
row,Binder,SPOT peptide array binding signal intensity
1,B1,1790

# Target: ScLsb1
# Test: as above
# In short: as §1
row,Binder,SPOT peptide array binding signal intensity
1,B1,2

# Target: ScLsb2
# Test: as above
# In short: as §1
row,Binder,SPOT peptide array binding signal intensity
1,B1,≤ 0

# Target: ScLsb3
# Test: as above
# In short: as §1
row,Binder,SPOT peptide array binding signal intensity
1,B1,164

# Target: ScLsb4
# Test: as above
# In short: as §1
row,Binder,SPOT peptide array binding signal intensity
1,B1,11.5

# Target: ScMyo3
# Test: as above
# In short: as §1
row,Binder,SPOT peptide array binding signal intensity
1,B1,≤ 0

# Target: ScMyo5
# Test: as above
# In short: as §1
row,Binder,SPOT peptide array binding signal intensity
1,B1,4

# Target: ScNbp2
# Test: as above
# In short: as §1
row,Binder,SPOT peptide array binding signal intensity
1,B1,593

# Target: ScPex13
# Test: as above
# In short: as §1
row,Binder,SPOT peptide array binding signal intensity
1,B1,186

# Target: ScRvs167
# Test: as above
# In short: as §1
row,Binder,SPOT peptide array binding signal intensity
1,B1,29.2

# Target: ScSho1
# Test: as above
# In short: as §1
row,Binder,SPOT peptide array binding signal intensity
1,B1,3570

# Target: ScSla1-D1-D2
# Test: as above
# In short: as §1
row,Binder,SPOT peptide array binding signal intensity
1,B1,37.5

# Target: ScSla1-D3
# Test: as above
# In short: as §1
row,Binder,SPOT peptide array binding signal intensity
1,B1,94.5

# Target: SpAbp1-D1
# Test: as above
# In short: as §1
row,Binder,SPOT peptide array binding signal intensity
1,B1,30

# Target: SpBbc1
# Test: as above
# In short: as §1
row,Binder,SPOT peptide array binding signal intensity
1,B1,11.5

# Target: SpBzz1-D1
# Test: as above
# In short: as §1
row,Binder,SPOT peptide array binding signal intensity
1,B1,220

# Target: SpBzz1-D2
# Test: as above
# In short: as §1
row,Binder,SPOT peptide array binding signal intensity
1,B1,0.5
2,B2,31.2

# Target: SpCyk3
# Test: as above
# In short: as §1
row,Binder,SPOT peptide array binding signal intensity
1,B1,10.5
2,B2,1

# Target: SpHof1
# Test: as above
# In short: as §1
row,Binder,SPOT peptide array binding signal intensity
1,B1,61.5
2,B2,≤ 0

# Target: SpHof1-2
# Test: as above
# In short: as §1
row,Binder,SPOT peptide array binding signal intensity
1,B1,29.5
2,B2,≤ 0

# Target: SpHof1-3
# Test: as above
# In short: as §1
row,Binder,SPOT peptide array binding signal intensity
1,B1,418
2,B2,≤ 0

# Target: SpHse1
# Test: as above
# In short: as §1
row,Binder,SPOT peptide array binding signal intensity
1,B1,1270
2,B2,21

# Target: SpLsb1
# Test: as above
# In short: as §1
row,Binder,SPOT peptide array binding signal intensity
1,B1,≤ 0
2,B2,4.5

# Target: SpLsb4
# Test: as above
# In short: as §1
row,Binder,SPOT peptide array binding signal intensity
1,B1,10
2,B2,31

# Target: SpMyo1
# Test: as above
# In short: as §1
row,Binder,SPOT peptide array binding signal intensity
1,B1,11
2,B2,1470

# Target: SpNbp2
# Test: as above
# In short: as §1
row,Binder,SPOT peptide array binding signal intensity
1,B1,1170
2,B2,2

# Target: SpPex13
# Test: as above
# In short: as §1
row,Binder,SPOT peptide array binding signal intensity
1,B1,127
2,B2,≤ 0

# Target: SpRvs167
# Test: as above
# In short: as §1
row,Binder,SPOT peptide array binding signal intensity
1,B1,17.3
2,B2,124

# Target: SpSla1-D1-D2
# Test: as above
# In short: as §1
row,Binder,SPOT peptide array binding signal intensity
1,B1,≤ 0
2,B2,1.5

# Target: SpSla1-D3
# Test: as above
# In short: as §1
row,Binder,SPOT peptide array binding signal intensity
1,B1,66.5
2,B2,≤ 0
